Reference: PubChem BioAssay (NCATS)
Inconclusive results are not listed. Where a call stands in place of a potency, no number is given. Active and inactive are the calls of the source. The call rests on the fitted dose curve; in most records, active means well fitted cell-killing curve with a large enough effect; inconclusive means small, poorly fitted or top-dose-only effect; inactive means flat fitted curve, though single readings scatter.

Assay: Quantitative highthroughput screen to assess conditional lethalithy of P12 Ichikawa cells grown in Human Plasma-Like Medium with dialyzed fetal bovine serum (HPLM+ds) (AID 1963879); further: nearly all actives have a fitted effect of over 35% in size
Settings: ATP luminescence, 48 h; Potency: viability; series mostly up to 45.8 µM
From the text: Assay Provider: Jason Cantor Ph.D.
Department of Biochemistry
University of Wisconsin-Madison, Madison, WI, USA
Chemical screening studies have identified drug sensitivities across hundreds of cancer cell lines but most putative therapeutics fail to translate. Discovery and development of drug candidates in models that more accurately reflect nutrient levels in human blood is a major challenge. Here we performed high-throughput screens in conventional versus Human Plasma-Like Medium (HPLM) to identify compounds that were "missed" when screening using the artificial culture condition. Sets of conditional anticancer compounds spanned phases of clinical development and included non-oncology drugs were assessed. […] We also traced conditional phenotypes for several chemotherapeutics to availability of HPLM-specific metabolites and confirmed others for compounds whose reported targets are encoded by nonessential genes. Our findings establish generalizable strategies for exploiting conditional lethality in HPLM to reveal therapeutic candidates and mechanisms of action in cancer cells.
Described herein are the results of each viability screens against three cell lines: NOMO1 (an acute myeloid leukemia cell line); P12-Ichikawa (a T-cell acute lymphoblastic leukemia); and SEM (a B-cell ALL). Each assay was screened using 3 different cell culture media: homemade human plasma-Like medium with 10% dialyzed fetal bovine serum (HPLM+ds); RPMI1640 with 10% untreated FBS and 5mM glucose (RPMI+s); and RPMI1640 with 10% dialyzed fetal bovine serum and 5 mM glucose (RPMI+ds).
PROTOCOL TABLE (as described by Inglese J, Shamu CE and Guy RK. 2007)
SEQUENCE No. (e.g., 1, 2, 3, etc.); […] (e.g., Cells, Incubation, Reagent, etc.); VALUE and DESCRIPTION.
1; Cells; 5 uL; white, solid bottom 1536-well Greiner assay plate.
2; Compounds; 23 nL; Kalypsis pin tool (Wako USA) equipped with a 1536-well pin head to transfer to the assay plates.
3; Incubation; 48 hours; 37C incubation.
4; Reagent; 3 uL; CellTiter Glo (Promega).
5; Incubation; 5 min, room temperature
6; Detection; Luminescence, Viewlux PerkinElmer.
NOTES (numbers refer to Sequence numbers above)
1. Briefly, 5 ul of cell reagent was dispensed using a Multidrop Combi Dispenser. The NOMO1 and SEM cells were plated at 500 cells/well and the P12-Ichikawa line at 1000 cells/well.
2. After seeding the cells, 23 nL of MIPE 4.1 library compounds (in DMSO) were added to each plate using a Kalypsys 1536 Pintool dispenser. Bortezomib at final concentration of […] and DMSO were added to each plate as positive and negative controls respectively. For each screen, MIPE 4.1 compounds were added over an eleven-point concentration range […] in 3-fold dilutions.
3. Each plate was covered with a stainless steel gasketed lid to prevent evaporation and incubated for 48 hour at 37C, 95% relative humidity, and 5% CO2.
4-5. Three microliter CellTilter-GloTM luminescent substrate mix (Promega) reagent was added to the assay plate and incubated at room temperature for 5 min.
6. The luminescence signal was measured using a ViewLux (PerkinElmer) multiplate reader with a 2 second exposure time per plate. Data for each compound were normalized as percent viability such that measurements for DMSO and the empty well controls in each plate were defined as 100% and 0%, respectively.
Potency means the concentration at half of the fitted maximal effect.

Compound	Potency
C#CCN(C)[C@H](C)Cc1ccccc1	inactive
C[C@]12CCC(=O)C(O)=C1CC[C@@H]1[C@H]3CCC(=O)[C@@]3(C)CC[C@@H]12	inactive
COc1ccc(C(CN(C)C)C2(O)CCCCC2)cc1 (stereo not given)	inactive
COc1ccc2c(c1)CN(C)CC2c1ccc(Cl)c(Cl)c1 (stereo not given)	inactive
CNC(=O)c1ccc(N2C(=S)N(c3ccc(C#N)c(C(F)(F)F)c3)C(=O)C23CCC3)cc1F	inactive
O=C(N[C@H]1CN2CCC1CC2)c1ccc(Cl)cc1	inactive
CN[C@@H]1Cc2cccc3[nH]c(=O)n(c23)C1	inactive
COc1ccc2c(c1)[C@]13CCCCC1C(C2)N(C)CC3 (stereo not given in full)	inactive
CN(C)CCN(C)CCc1ccc(Cl)c(Cl)c1	inactive
CC(=O)O[C@@]12CO[C@H]1C[C@H](O)[C@@]1(C)C(=O)[C@H](O)C3=C(C)[C@@H](O)C[C@@](O)([C@@H](OC(=O)c4ccccc4)[C@@H]21)C3(C)C	10.5 µM (active)
CC(C)C[C@H](CN)CC(=O)O	inactive
C=C1C[C@H]2[C@H]3CCC(=O)[C@@]3(C)CC[C@@H]2[C@@]2(C)C=CC(=O)C=C12	inactive
O=c1[nH]c2ccccc2n1C1CCN(Cc2ccc(-c3[nH]c4cc5ncnc5cc4nc3-c3ccccc3)cc2)CC1	inactive
C[C@@H]1CC[C@@]2(OC1)O[C@H]1C[C@H]3[C@@H]4CC=C5C[C@@H](O[C@@H]6O[C@H](CO)[C@@H](O[C@@H]7O[C@@H](C)[C@H](O)[C@@H](O)[C@@H]7O)[C@H](O)[C@@H]6O[C@@H]6O[C@@H](C)[C@H](O)[C@@H](O)[C@@H]6O)CC[C@]5(C)[C@@H]4CC[C@]3(C)[C@@H]1[C@H]2C	26.4 µM (active)
CN1C(=O)CCS(=O)(=O)C1c1ccc(Cl)cc1 (stereo not given)	inactive
COc1cccc2c1[C@]13CCN(CC4CC4)[C@H](C2)[C@]1(OC)CCC(=O)C3	inactive
Cc1ccccc1-n1c(Cn2ncc3c(N)ncnc32)nc2cccc(C)c2c1=O	2.96 µM (active)
C[C@](O)(CS(=O)(=O)c1ccc(F)cc1)C(=O)Nc1ccc(C#N)c(C(F)(F)F)c1	inactive
CCOP(=O)(OCC)C(C)NC(=O)N(CCCl)N=O (stereo not given)	inactive
C[C@]12CC[C@@H]3[C@@H](CCC4=CC(=O)CC[C@@H]43)[C@@H]1CC[C@@H]2OC(=O)CCc1ccccc1	inactive

Compound	Potency
CC(NC(C)(C)C)C(=O)c1cccc(Cl)c1 (stereo not given)	inactive
O=C(N[C@@H](COc1ccc2[nH]c(=O)[nH]c2c1)c1ccccc1)c1cccn(Cc2ccc(F)c(F)c2)c1=O	5.26 µM (active)
CCCC[N+]1(C)[C@H]2CC(OC(=O)[C@H](CO)c3ccccc3)C[C@H]1[C@H]1O[C@H]12 (stereo not given in full)	inactive
CCOC(=O)c1c(C(C#N)=CN)c2ccc(Cl)c(Cl)c2n1C	inactive
COC1(CS(=O)c2ccccc2)CCN(CCc2c[nH]c3ccc(F)cc23)CC1 (stereo not given)	inactive
CC(C)(C)[C@]1(O)C[C@@H]2OC(=O)C[C@@]23C(=O)O[C@@H]2OC(=O)[C@H](O)C213 (stereo not given in full)	inactive
Cc1cccc(C)c1NC(=O)CN1CCCC1=O	inactive
CC[C@H]1C=CC=CC[C@@H](C)[C@H](O)[C@@](C)(O)C(=O)[C@@H](C)[C@H](O)[C@@H](C)C(=O)[C@@H](C)[C@H](O)[C@@H](C)C=CC(=O)O[C@@H]2[C@@H](C)[C@H](CC1)O[C@]1(CC[C@H](C)[C@H](C[C@@H](C)O)O1)[C@H]2C	11.8 µM (active)
CCOc1ccccc1-n1c(C(C)N2CCN(C(=O)COc3ccc(Cl)cc3)CC2)nc2ccccc2c1=O (stereo not given)	0.741 µM (active)
COc1cc2cc(c1Cl)N(C)C(=O)C[C@H](OC(=O)C(C)C)[C@]1(C)O[C@H]1[C@H](C)[C@@H]1C[C@@](O)(NC(=O)O1)[C@H](OC)C=CC=C(C)C2	inactive
Clc1ccccc1C(c1ccccc1)(c1ccccc1)n1cccn1	inactive
C[C@@]12OC(=O)[C@]1([C@@H](O)[C@@H]1C=CCCC1)NC(=O)[C@H]2CCCl	0.235 µM (active)
CC(N[C@H]1C[C@H]1c1ccccc1)c1ccc2c(c1)OCCO2 (stereo not given in full)	inactive
CO[C@H]1CCC(O[C@H]2C[C@H]([C@]3(C)CC[C@]4(C[C@H](O)[C@@H](C)[C@@H]([C@@H](C)C=C(C)C(=O)[C@H](C)C[C@H](C)C(=O)O)O4)O3)O[C@]3(O[C@@H]([C@H]4O[C@@](O)(CO)[C@H](C)C[C@H]4C)C[C@H]3C)[C@H]2C)O[C@H]1C (stereo not given in full)	3.72 µM (active)
C[C@]12CC[C@H]3[C@@H](CCC4=CC(=O)CC[C@@]43C)[C@H]1CC[C@H]2O	inactive
CCc1c(C(=O)C(N)=O)c2c(OCC(=O)O)cccc2n1Cc1ccccc1	inactive
CC(C)c1cccc(C(C)C)c1O	inactive
Cc1c(C(=O)Nc2cccc(C(F)(F)F)c2)cc(-c2ccccc2)n1CCCN1CCOCC1	inactive
Cc1cc(SCc2sc(-c3ccc(C(F)(F)F)c(F)c3)nc2C)ccc1OCC(=O)O	inactive
CC1=C(O)C(=O)C=C2C1=CC=C1[C@@]2(C)CC[C@@]2(C)[C@@H]3C[C@](C)(C(=O)O)CC[C@]3(C)CC[C@]12C	5.9 µM (active)
